Hits are enriched below; roughly 8.1% of the tested compounds scored in any of these assays.
KB-V1 MDR tox: qHTS assay for MDR1-selective chemotherapeutics: Primary screen using the drug-selected MDR subline cells KB-V1; actives 3.4% (n = 400,000); KB-V1 MDR cells viability, CellTiter-Glo, 72 h; Potency, µM (top dose mostly 46.1 µM), most hits filed as cytotoxic; AID 1347076, 2019; also: nearly all actives have a fitted effect of over 60% in size
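Following 72 h at 37 degrees C with compound, KB-V1 cell viability was read by CellTiter-Glo luminescence, medium being phenol-red-free DMEM plus 10% FBS; concentration-response parameters came from normalized, curve-fitted qHTS data.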
MCF10A rerep: A quantitative high throughput screen for small molecules that induce DNA re-replication in MCF 10a normal breast cells | AID 624296, 2012 | Potency, µM (highest dose often 46.1 µM), most hits filed as activators | actives 2.9% (n = 350,000) | MCF 10A DNA re-replication, Hoechst nuclear intensity, 48 h; also: nearly all actives have a fitted effect of over 50% in size
SW480 rerep: A quantitative high throughput screen for small molecules that induce DNA re-replication in SW480 colon adenocarcinoma cells; SW480 DNA re-replication, Hoechst DNA content imaging, 48 h; Potency, µM (highest dose often 46.1 µM), actives largely listed as activators; actives 1.8% (n = 340,000); also: nearly all actives have a fitted effect of over 55% in size
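DNA re-replication was detected as more nuclei of elevated Hoechst intensity after 48 hr exposure to compound (23 nL pinned per well of 250 cells).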
KB-3-1 tox: qHTS assay for MDR1-selective chemotherapeutics: Primary screen using the parental adenocarcinoma cell KB-3-1; actives 1.4% (n = 400,000); Potency, µM (highest dose often 46.1 µM), most hits filed as cytotoxic; AID 1347075, 2019; KB-3-1 viability, CellTiter-Glo ATP luminescence, 72 h; also: nearly all actives have a fitted effect of over 60% in size
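Viability of parental KB-3-1 cells, measured by CellTiter-Glo luminescence, followed a 72 h incubation at 37 °C with pinned compounds in phenol-red-free DMEM containing 10% FBS.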
ELG1 repair inh: qHTS screen for small molecules that inhibit ELG1-dependent DNA repair in human embryonic kidney (HEK293T) cells expressing luciferase-tagged ELG1. actives 2.3% (n = 330,000). AID 504467, 2011. HEK293T ELG1-luciferase reporter, luminescence, 16 h; DNA damage induced by 5-fluorouridine. Potency, µM (series often up to 46.1 µM), usual class: inhibitors; also: nearly all actives have a fitted effect of over 55% in size
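Reporter activity after DNA damage by 5-fluorouridine is monitored. Compound-treated cells incubate 16 hr at 37 °C, then ONE-Glo is added for 30 min before luminescence reading.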
Of the large screens only hits and unclear results are named; the others gave an inactive call; ! = not confirmed by another sample. Calls follow the shape of the dose curve; as a rule, active = well fitted curve in the direction sought with a large enough effect; inconclusive = small, poorly fitted or top-dose-only effect, or another doubt; inactive = no such curve, though single readings can be large; an effect the other way counts as inactive or inconclusive.

COc1ccc(CN2CCN(CC(O)Cn3c4ccccc4c4ccccc43)CC2)cc1 (configuration not stated)	KB-V1 MDR tox 6.5µM, MCF10A rerep inconclusive, SW480 rerep inconclusive, KB-3-1 tox inconclusive
O=C(CSc1nnc(Cn2nnc3ccccc32)o1)N(Cc1ccc(Cl)cc1)c1ccccc1	KB-3-1 tox 13µM
O=C(Nc1ccc(S(=O)(=O)N2CCCC2)cc1)c1ccc(CN2CCOCC2)cc1	KB-V1 MDR tox inconclusive, KB-3-1 tox inconclusive, ELG1 repair inh inconclusive
CCOC(=O)c1[nH]c(C)c(C(=O)N2CCOCC2)c1C	none
COc1ccc(Br)cc1C1=CC(=O)C[C@H](c2ccc(F)cc2)C1	KB-V1 MDR tox 16µM (no result: MCF10A rerep, SW480 rerep, ELG1 repair inh)
CC(=O)N1N=C(c2ccc(Br)cc2)CC1c1ccc(Br)cc1 (configuration not stated)	none (no result: MCF10A rerep, SW480 rerep, ELG1 repair inh)
CCOc1ccc(C2c3cc(OC)c(OC)cc3CC(=O)N2c2ccc(OC)cc2)cc1 (configuration not stated)	KB-V1 MDR tox inconclusive, SW480 rerep 15µM, KB-3-1 tox 18µM, ELG1 repair inh inconclusive
CCOC(=O)NCc1ccc(S(=O)(=O)Nc2ccccc2C)cc1	KB-V1 MDR tox 23.1µM, ELG1 repair inh inconclusive
Cc1ccccc1NC1=CC(=O)CC(C)(C)C1	KB-V1 MDR tox inconclusive
Cc1ccc(S(=O)(=O)CCC(=O)c2cccc([N+](=O)[O-])c2)cc1	MCF10A rerep 3.7µM, ELG1 repair inh inconclusive
COc1cc(C(=O)NC(=S)N(CCc2ccccc2)CCc2ccccc2)cc(OC)c1OC	KB-V1 MDR tox 2.31µM, MCF10A rerep inconclusive, SW480 rerep inconclusive, KB-3-1 tox inconclusive, ELG1 repair inh 18.4µM
CN(C)/C=N/c1c(C#N)cnn1-c1ccc(C(F)(F)F)cn1	MCF10A rerep 15µM
CC(=O)c1c(C)[nH]c(C(=O)NNC(=O)COc2ccc(Cl)cc2C)c1C	MCF10A rerep 7.08µM
COc1ccccc1N1CCN(C(=O)c2oc3c(c2C)C(=O)CC(C)(C)C3)CC1	KB-V1 MDR tox inconclusive, ELG1 repair inh 21µM
CCOC(=O)C1(Cc2ccc(Cl)cc2)CCN(C(=O)CCc2ccncc2)CC1	KB-V1 MDR tox 4.1µM, SW480 rerep inconclusive
C/C(CC(=O)Nc1ccccn1)=N\NC(=O)c1ccccc1O	SW480 rerep 1.3µM, KB-3-1 tox inconclusive, ELG1 repair inh inconclusive
Cn1c(=O)c2c(nc(-c3ccccc3)n2C)n(Cc2ccccc2)c1=O	KB-V1 MDR tox 15µM
CCCN(C(=O)c1cc(S(=O)(=O)N2CCN(CC)CC2)ccc1Cl)C1CCS(=O)(=O)C1 (configuration not stated)	none (no result: ELG1 repair inh)
CCN(CC(=O)Nc1ccc(NC(C)=O)cc1)C(=O)COc1ccc2ccccc2c1	none
CCn1c(CNC(=O)c2ccc(OC)c(OC)c2)nnc1SCC(=O)c1ccc(OC)cc1	KB-V1 MDR tox inconclusive, ELG1 repair inh inconclusive
Cc1ccc(C(=O)CN2/C(=C(\O)c3ccccc3)C(=O)c3ccccc3S2(=O)=O)c(C)c1	KB-V1 MDR tox 2.31µM, MCF10A rerep inconclusive, SW480 rerep inconclusive, KB-3-1 tox inconclusive
Cc1ccc2cc3c(N)[nH]nc3nc2c1	KB-V1 MDR tox 18µM (no result: SW480 rerep)
CCCOc1ccc(C(=O)Nc2ccc(NC(=O)c3cccs3)cc2)cc1	none
Cc1cc(C)cc(NC(=O)C2C3C=CC4(O3)C2C(=O)N(CCCN2CCCC2)C4C(=O)NC2CCCC(C)C2C)c1 (configuration not stated)	none
O=C(c1ccccc1)N(Cc1cccnc1)C1(C(=O)Nc2ccccc2)CCCCC1	KB-V1 MDR tox 10µM, SW480 rerep inconclusive, KB-3-1 tox inconclusive
CCNc1nc(SCCOc2ccc(C)cc2)nc(N(C)C)n1	KB-V1 MDR tox inconclusive, MCF10A rerep inconclusive, KB-3-1 tox inconclusive
CC(C)[C@H](NC(=O)C1CCCC1)c1nc2ccccc2[nH]1	MCF10A rerep 9.2µM, SW480 rerep inconclusive, ELG1 repair inh inconclusive
N#Cc1c(NC(=O)c2cccnc2)sc2c1CCC2	KB-V1 MDR tox 5.8µM, MCF10A rerep 5.8µM, SW480 rerep 16.4µM, KB-3-1 tox 9.2µM, ELG1 repair inh inconclusive
N#C/C(=C\c1c(N2CCOCC2)nc2ccccn2c1=O)C(=O)NC1CCS(=O)(=O)C1 (configuration not stated)	MCF10A rerep 5.8µM, SW480 rerep inconclusive, ELG1 repair inh inconclusive
Cc1ccc(NC(=O)[C@@H]2O[C@H](CO)[C@@H](O)[C@H]2O)cc1C(F)(F)F	none (no result: MCF10A rerep, SW480 rerep, ELG1 repair inh)
O=C(CN1C(=O)C(=O)N(C2CCCC2)C1=O)NCCc1ccc(Cl)cc1Cl	none
COc1ccc(CN(Cc2nc3ccccc3c(=O)[nH]2)C(=O)C(C)(C)C)cc1	none
Cc1ccc(C(=O)COC(=O)C(CC(C)C)NC(=O)C2CCC(C)CC2)cc1 (configuration not stated)	none (no result: MCF10A rerep, SW480 rerep, ELG1 repair inh)
COc1ccc(S(=O)(=O)N2CCCCCC2)cc1C(=O)Nc1ccc(C(=O)N(C)C)cc1	KB-V1 MDR tox inconclusive, KB-3-1 tox inconclusive
Cc1cccc(NC(=O)c2cc(-c3ccc4c(c3)OCCO4)on2)c1	KB-3-1 tox inconclusive (no result: MCF10A rerep, SW480 rerep, ELG1 repair inh)
Cc1c(Cl)cccc1-c1ccc(/C=N/n2cnnc2)o1	KB-V1 MDR tox 2.9µM, SW480 rerep inconclusive, KB-3-1 tox inconclusive
Cc1ccc(S(=O)(=O)N2CCCC(C(=O)N3CCCc4ccccc43)C2)cc1 (configuration not stated)	none
COc1ccc(N2CCN(C(=O)c3cn(C)c4ccc(S(=O)(=O)N(C)C5CCCCC5)cc4c3=O)CC2)cc1	none (no result: MCF10A rerep, SW480 rerep, ELG1 repair inh)
CC(=O)Oc1ccc(-n2c(=O)c3ccccc3c3ccccc3c2=O)cc1	none
Cc1ccc(C(=O)NNC(=O)Cn2ccc(C(F)(F)F)n2)o1	none
CCCC1=Nc2cc(C(=O)NCc3ccc(OC)cc3)ccc2Sc2ccc(C)cc21	KB-V1 MDR tox inconclusive (no result: MCF10A rerep, SW480 rerep, ELG1 repair inh)
O=C1CCC[C@@H]2[C@H](Cc3ccccc3)[C@@H](O)C[C@@H]3CCN1[C@@H]32	KB-V1 MDR tox 15µM!, KB-3-1 tox inconclusive (no result: ELG1 repair inh)
COc1cc(C(=O)NCC(c2ccco2)N2CCCC2)ccc1OCc1ccc(Cl)cc1Cl (configuration not stated)	KB-V1 MDR tox inconclusive, MCF10A rerep 18µM, SW480 rerep inconclusive (no result: ELG1 repair inh)
Cc1cc(NC(=O)CSc2nc(-c3cccs3)nc3ccccc23)no1	KB-V1 MDR tox inconclusive, MCF10A rerep 15µM, SW480 rerep 5.8µM, KB-3-1 tox 5.8µM
Cc1ccc(-c2csc3nnc(SCC(=O)Nc4cccc(C)n4)n23)cc1	KB-V1 MDR tox 7.3µM
CN(C)c1nc(N)nc2c1ncn2C1OC(CO)CC1O (configuration not stated)	none (no result: MCF10A rerep, SW480 rerep, ELG1 repair inh)

Bioassay records deposited in PubChem BioAssay by National Center for Advancing Translational Sciences (NCATS).
